Screens from PubChem BioAssay.
This is a sample that favours compounds with a hit; in the whole collection about 3.5% have one here.
FBW7 activator – FBW7 E3 ligase activators, primary screen, biochemical, AlphaScreen, human | F-box/WD repeat-containing protein 7 (Homo sapiens), Q969H0 | AlphaScreen FBW7–phospho-cyclin E peptide binding, activator screen | normalized activity (activation), % at 26.1 µM | 0.13% of 650,000 active; in the data active means normalized activity above about 1.9%;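 further: purified mutant Fbw7 with reduced substrate affinity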
TEAD-YAP inh – TEAD-YAP interaction inhibition, primary screen, TEAD-YAP interaction inhibitor project, luminescence, HEK-TIYL cells | TEAD-Gal4/YAP UAS-luciferase luminescence | inhibition, % at 9.12 µM | 1.4% of 640,000 active | AID 1259422, 2018; in the data active means inhibition above about 32%
GPR151 activ – activators of human GPR151, primary screen, cell-based, PathHunter beta-arrestin, luminescence. 1% of 650,000 active. activation, % at 11.2 µM. PathHunter beta-arrestin GPR151 cells. G-protein coupled receptor 151 (Homo sapiens), Q8TDV0; in the data active means activation above about 4.9%
Target sequence (Q8TDV0 whole entry, looked up): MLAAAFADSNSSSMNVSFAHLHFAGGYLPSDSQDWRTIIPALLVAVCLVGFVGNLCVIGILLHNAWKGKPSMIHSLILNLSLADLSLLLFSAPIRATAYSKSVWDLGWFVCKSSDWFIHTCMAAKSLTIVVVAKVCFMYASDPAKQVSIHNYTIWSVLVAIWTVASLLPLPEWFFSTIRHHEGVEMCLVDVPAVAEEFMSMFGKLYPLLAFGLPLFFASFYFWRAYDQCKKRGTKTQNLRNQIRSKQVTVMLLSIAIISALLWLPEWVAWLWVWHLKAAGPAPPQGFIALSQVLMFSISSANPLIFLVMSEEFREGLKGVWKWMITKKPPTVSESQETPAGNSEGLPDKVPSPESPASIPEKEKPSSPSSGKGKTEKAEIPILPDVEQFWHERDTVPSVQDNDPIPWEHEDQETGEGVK
MITF inh – MITF inhibitors, primary screen, biochemical, AlphaScreen, human; AlphaScreen MITF homodimerization, bead proximity signal; inhibition, % at 2.6 µM; 0.91% of 650,000 active; in the data active means inhibition above about 50%
Numbers stand for hits; - = inactive.

SMILES	FBW7 activator	TEAD-YAP inh	GPR151 activ	MITF inh
CCn1cccc/c1=N\c1cccc[n+]1CC	-	50	-	-
CC(C)C[C@H]1NC(=O)[C@@H]2C[C@H](NC(=O)c3cccc(F)c3F)CN2C1=O	-	-	-	-
CCc1c(C)sc2nc(C)nc(SCC(=O)Nc3ccc(C(C)=O)cc3)c12	-	-	-	-
COc1ccc(CCNC(=O)C2(S(=O)(=O)c3ccc(Cl)cc3)CC2)cc1OC	-	-	-	-
CC(C)c1ccc2nc(NC(=O)c3ccccc3)sc2c1	-	39	-	-
O=C(Cc1ccccc1)NC(c1ccco1)c1ccc2cccnc2c1O (stereo not drawn)	-	-	-	-
COCCNc1ccnc2c(-c3ccc4c(c3)OCO4)cnn12	-	50.7	-	-
C=CCN1C(=O)/C(=C/c2cc(C)n(-c3cccc(C(=O)O)c3C)c2C)C(=O)NC1=S	-	-	-	53
O=c1c2ccccc2ncn1-c1ccc2nsnc2c1	-	-	-	-
O=C1NC(=Nc2ccc(O)cc2)S/C1=C/c1ccccc1	-	-	-	-
O=C(Cc1ccc(-n2cccc2)cc1)NCc1ccc(F)cc1	-	60	-	-
Cc1noc(C)c1-c1nc(NCc2nc3ccccc3[nH]2)c2ncn(-c3ccsc3)c2n1	-	-	-	-
Cc1noc(C)c1-c1nc(NCc2nc3ccccc3[nH]2)c2ncn(C(C)C)c2n1	-	49	-	-
CN1CCN(c2ccc([N+](=O)[O-])cc2C(=O)N2CCCCC2)CC1	-	-	-	-
COc1ccc(C(=O)OCC(=O)c2cccc([N+](=O)[O-])c2)cc1I	-	-	-	-
O=C(Nc1ccc(Oc2ccccc2)cc1)c1ccc(F)c([N+](=O)[O-])c1	-	57	-	-
CC(C)(C)c1ccc(C(=O)Nc2ccc(S(=O)(=O)N3CCCCC3c3cccnc3)cc2)cc1 (stereo not drawn)	-	43	-	-
O=C1CCCN1CCn1cnc2c(NCc3nc4ccccc4[nH]3)nc(N3CCOCC3)nc21	-	-	-	-
Cc1ccc(-c2cccc3cnc(Nc4ccc(C(=O)N5CCOCC5)cc4)nc23)cn1	-	49	-	-
Cc1ccc(C)c(OCC(=O)N/N=C\c2ccccc2F)c1	-	-	-	-
O=C(Nc1cccc(O)c1)c1cc(-c2ccc(Cl)cc2)on1	-	80.6	-	-
Cc1cccc(-n2ncc3c(N4CCC(C)CC4)ncnc32)c1	-	-	-	-
Cc1ccc(C(=O)Cn2cncn2)cc1	-	-	-	-
Cc1ccc(/C=C(\C#N)c2nc3ccc(Cl)cc3c(=O)[nH]2)o1	-	-	-	-
Cc1ccccc1OCC(=O)Nc1cccc2c(NC(=O)COc3ccccc3C)cccc12	-	-	-	-
SMILES	FBW7 activator	TEAD-YAP inh	GPR151 activ	MITF inh
COc1ccc(-c2noc(CCC(=O)Nc3ccc(C)cc3)n2)cc1	-	-	-	-
CC(=O)NC(c1ccccc1Cl)c1ccc2cccnc2c1O (stereo not drawn)	-	90	-	-
Cc1nn(C)c(C)c1-c1nc(NCCCN2CCCC2=O)c2ncn(-c3ccsc3)c2n1	-	56	-	-
Cc1cccc(NC(=O)/C(C#N)=C\c2ccco2)c1	-	-	-	-
O=c1c2ccccc2c2ccccc2c(=O)n1-c1ccc(F)cc1	-	-	-	-
CCC(C)N(C(=O)c1ccc([N+](=O)[O-])cc1)C(C)CC (stereo not drawn)	-	-	-	-
Cc1nc2cc(NC(=O)N3c4ccccc4CC3C)ccc2n1C (stereo not drawn)	-	37	-	-
O=[N+]([O-])c1c(NC2CCCCC2)ccc2nsnc12	-	-	-	-
COc1cc(NC(=O)c2cccc(-c3ccc(C(N)=O)cc3)n2)cc(OC)c1OC	-	34.5	-	-
Cc1cc(=O)[nH]c2c1c(=O)[nH]n2C1CCCCC1	-	-	-	-
CC(=O)Nc1ccc(Nc2nc(Nc3ccncc3)nc3c2ncn3-c2ccsc2)cc1	-	-	-	-
COc1ccc(C2=CC(c3cc(OC)c(OC)c(OC)c3)n3ncnc3N2)cc1 (stereo not drawn)	-	63	-	-
O=C1NC(=Nc2ccccc2)SC1Cc1ccc(Cl)cc1 (stereo not drawn)	-	-	-	-
COc1cc2nc(N(C)C)nc(N)c2cc1OC	-	60.5	-	-
O=C(Nc1ccc2scnc2c1)c1ccc2ccccc2c1	-	66	-	-
COc1ccccc1-n1c(C)cc(/C=C2/C(=N)N3C=CSC3=NC2=O)c1C	-	94.3	-	-
O=C(Nc1ccc2c(c1)OCCO2)c1ccccc1NC(=S)NCCN1CCOCC1	-	73.4	-	-
Clc1ccc(/C=N/Nc2nncc3ccccc23)cc1Cl	-	-	-	-
CC1CCN(c2ncnc3c2cnn3-c2ccc(Cl)cc2)CC1	-	-	-	-
CCc1cn[nH]c1C1CCN(C(=O)c2ccc(N3CCN(C)CC3)cc2)CC1	-	-	-	-
COc1cccc(CN2CCN(C(=O)c3cc(OC)cc(OC)c3)CC2)c1	-	-	-	-
C=CCSc1nnc(-c2ccc([N+](=O)[O-])cc2)n1-c1ccccc1	-	-	-	-
COc1ccccc1CN1C(=O)C2(OCCCO2)c2cc(C)ccc21	-	-	-	-
Cc1cc(-c2cnc(N3CCOCC3)nc2C2CCN(Cc3cccnc3)CC2)on1	-	-	-	-
C=CCNc1nc(-c2c[nH]c3ccccc23)cs1	-	-	-	-
SMILES	FBW7 activator	TEAD-YAP inh	GPR151 activ	MITF inh
OC[C@@H]1CCCN1c1ccnc2c(-c3cc4ccccc4o3)cnn12	-	44	-	-
COc1ccc(-n2nc(C(=O)NCC(=O)Nc3cc(OC)c(OC)c(OC)c3)c3ccccc3c2=O)cc1Cl	-	50	-	-
CCOC(=O)c1sc2nc(SCC(=O)Nc3nccs3)n(CC3CCCO3)c(=O)c2c1C (stereo not drawn)	-	-	-	-
Cc1ccc(-c2c3c(nc4sc(C(=O)Nc5ccccc5)c(N)c24)CCCC3)cc1	-	-	-	-
Cc1cc(NC(=O)COc2ccc3c(c2)CCC3)no1	-	-	-	-
Cc1ccc2oc(=O)cc(CSc3nc(C)cc(C)c3C#N)c2c1	-	51	-	-
COCc1cc(C)c2c(N)c(C(=O)c3ccc(C)cc3C)sc2n1	3.7	-	-	-
CC1CCN(C(=O)Cn2c(SCC(=O)N3CCc4ccccc43)nc3ccccc32)CC1	-	-	-	-
COc1cccc(/C=N/NC(=O)c2cc(C(C)C)[nH]n2)c1O	-	49	-	-
COc1ccc(N2C(N)=C(C#N)C(c3ccc(OC)c(OC)c3)C3=C2CC(C)(C)CC3=O)cc1 (stereo not drawn)	-	40.0	-	-
NC(=O)c1ccccc1NC(=O)CSc1nc(O)c(Cc2ccccc2)c(=O)[nH]1	-	-	-	-
CC(C)CCN1C(=O)c2cccc3c(N)ccc(c23)C1=O	2.1	-	-	-
NC(=O)/C=C/C(=O)Nc1cccc(C(F)(F)F)c1	-	43.3	-	-
COc1cc(O)cc(OC)c1OC	-	63.3	-	-
O=C1N(C2Cc3ccccc3C2)C[C@@H]2C[C@@H](c3ccc(OCCO)cc3)N3CCC[C@@]123	-	-	-	-
